Reference: PubChem BioAssay (NCI)
About 79,000 compounds went through this panel and 15% of them were active in at least one assay; those are over-represented in the sample as a whole. Rule as the data show it: active = growth inhibition above about 70%; inactive = the rest. Where a SMILES comes first, the peptide text is derived from it. [ ]: non-standard residue; d: D form. The star is where a group is joined. ξ: configuration not given here. ξE = NC(CCC(=O)O)C(=O)O; Cbz = O=C(OCc1ccccc1)*

Experiments:
[1] = NCI Yeast Anticancer Drug Screen. Data for the rad50 strain (AID 155);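 also: 0% = growth of vehicle-only cultures of the same strain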; conditions: S. cerevisiae rad50 strain growth inhibition; at 50.0 µM; hits give high values
In short: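 Yeast carrying a defined DNA repair defect were exposed to test compounds, and growth was compared with vehicle-treated controls to give percent inhibition.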

[2] = NCI Yeast Anticancer Drug Screen. Data for the mec2-1 strain (AID 157); conditions: S. cerevisiae mec2-1 strain, at 50.0 µM, hits give high values
In short: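 Vehicle-treated cultures served as reference for growth inhibition of compound-exposed mec2-1 yeast.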

[3] = NCI Yeast Anticancer Drug Screen. Data for the sgs1 mgt1 strain (AID 161);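 also: 0% = growth of cultures given vehicle only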; conditions: S. cerevisiae sgs1 mgt1 strain, at 50.0 µM, hits give high values
In short: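 Genetically altered yeast, compound exposure, growth inhibition relative to vehicle.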

[4] = NCI Yeast Anticancer Drug Screen. Data for the cln2 rad14 strain (AID 165);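 also: 0% = growth equal to vehicle treated cultures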; conditions: S. cerevisiae cln2 rad14 strain, at 50.0 µM, hits give high values
In short: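 Each compound was tested on cln2 rad14 yeast. Inhibition of growth was calculated against vehicle-exposed controls.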

[5] = NCI Yeast Anticancer Drug Screen. Data for the bub3 strain (AID 167); conditions: S. cerevisiae bub3 mutant strain, at 50.0 µM, hits give high values
In short: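 Compounds were applied to a genetically altered yeast strain carrying a cell-cycle control defect. Growth inhibition was scored against vehicle-treated controls.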

[6] = NCI Yeast Anticancer Drug Screen. Data for the mlh1 rad18 strain (AID 175); conditions: S. cerevisiae mlh1 rad18 strain growth inhibition; at 50.0 µM; hits give high values
In short: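 Vehicle-treated cultures served as the reference for growth inhibition in a yeast strain carrying DNA damage repair alterations exposed to each compound.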

Measured: growth inhibition

COC(=O)NC(Cc1ccccc1)NC(=O)OC(C)(C)C (stereo not given)
inactive: [1] -30.6% | [2] -46% | [3] -20.5% | [4] -0.95% | [5] -4.25% | [6] -12.9%

CC1=NN(c2nc(N)nc(CSc3cc(Cl)c(C)cc3S(N)(=O)=O)n2)C(C)(C)C1
inactive: [1] -15.5% | [2] -8.7% | [3] 12.2% | [4] -8.35% | [5] -18.1% | [6] -4.95%

CNC(=O)Nc1cc2c3c(c1)CCCN3CCC2
inactive: [1] -16.8% | [2] -36.6% | [3] -9.45% | [4] -15.8% | [5] -9.55% | [6] -8.3%

CC(C)OC(=O)/C=C/C(=O)OC(C)C (tested in a mixture with another compound)
inactive: [1] -13.1% | [2] -6.9% | [3] -13.6% | [4] -20.4% | [5] -13.8% | [6] -23.1%

CCOC(=O)c1nc2cc(C(F)(F)F)ccc2nc1Nc1ccc(OC)c(OC)c1
inactive: [1] -18.1% | [2] -6.15% | [3] -16.9% | [4] -12.4% | [5] -12.8% | [6] -14%

Cc1nc[nH]c1[N+](=O)[O-]
inactive: [1] -6.6% | [2] -11% | [3] -10% | [4] 2.2% | [5] -0.85% | [6] -12.7%

CC(C)(C)C1CCC2c3c([nH]c4ncccc34)C3C(=O)N(c4ccccc4)C(=O)C3C2C1 (stereo not given)
inactive: [1] 20.4% | [2] -6.15% | [3] 1.7% | [4] -67.2% | [5] -32.6% | [6] -7.85%

COc1ccccc1NC(=O)/C(=C\n1c(=S)[nH]c2ccc([N+](=O)[O-])cc21)C(C)=O
inactive: [1] -9.7% | [2] -10.4% | [3] 2.55% | [4] -6.25% | [5] 4.95% | [6] -4.15%

O=C(Oc1ccccc1)C(Cc1ccccc1)NC(=O)C(F)(F)F (stereo not given)
inactive: [1] 4.6% | [2] 7.7% | [3] -4.8% | [4] 1.5% | [5] 5.85% | [6] -37.4%

Cc1cccc(-c2cc(=O)c3cccnc3[nH]2)c1
inactive: [1] 2.05% | [2] -1.45% | [3] 9.35% | [4] 4.05% | [5] -13% | [6] 1.25%

COc1ccc(Nc2nnc(-c3nsc4ccccc34)s2)cc1
inactive: [1] -2.5% | [2] -28.4% | [3] -37.9% | [4] 22.2% | [5] -27.9% | [6] -24.9%

NC1c2c(Cl)sc(Cl)c2C(=O)C1O (stereo not given)
inactive: [1] -0.8% | [2] 15.2% | [3] -10.2% | [4] -3.6% | [5] 4% | [6] -40.4%

O=c1[nH]cnc2c1cnn2-c1ccccc1
inactive: [1] 17.1% | [2] 5.3% | [3] 9.7% | [4] 3.85% | [5] -2.05% | [6] 22.4%

CCN(CC)CC(O)Cn1cnc2c(=S)nc[nH]c21 (stereo not given)
inactive: [1] 8.7% | [2] -4.05% | [3] -3.45% | [4] 4.9% | [5] 1.45% | [6] -4.45%

COC(=O)c1cccc2c1ccc1ccc3ccccc3c12
inactive: [1] -7.9% | [2] -19.4% | [3] -7.05% | [4] -84.5% | [5] -10.2% | [6] -17.9%

Cc1cc[n+](C(C)CCC(C)[n+]2ccc(C)cc2)cc1 (stereo not given)
inactive: [1] 25.2% | [2] 20.5% | [3] 42.5% | [4] 27% | [5] 14.2% | [6] 11.8%

NNC(=O)CC1(O)CCCCC1
inactive: [1] -0.35% | [2] -9.2% | [3] 2.3% | [4] 0.4% | [5] -17.1% | [6] -19.8%

CC(C)(C)NC(=O)Oc1ccccc1C(N)=O
inactive: [1] 4.4% | [2] -3.45% | [3] -5.2% | [4] -78.4% | [5] 4.9% | [6] -11.7%

c1ccc(N2C3Sc4ncccc4C2Sc2ncccc23)cc1
inactive: [1] -20.4% | [2] 2.8% | [3] 16.6% | [4] 6.1% | [5] -1.05% | [6] 7.85%

CN(C)c1ccc(C=C(C(=O)c2ccccc2)C(=O)c2ccccc2)cc1
inactive: [1] 9.45% | [2] 1.9% | [3] 0.75% | [4] 8.6% | [5] 20.1% | [6] 37%

O=C(O)CCC(NC(=O)OCc1ccccc1)C(=O)NCC(=O)O (stereo not given) (Cbz-[ξE]-Gly-OH)
inactive: [1] 12.3% | [2] 2.85% | [3] 0.35% | [4] 46.8% | [5] 3.15% | [6] -6.5%

CC([O-])=C1C(=O)c2ccccc2C1=O.CC([O-])=C1C(=O)c2ccccc2C1=O.CC[O-].CC[O-].[Ti+4]
inactive: [1] 19.4% | [2] 27.6% | [3] 55.4% | [4] 29% | [5] 37.8% | [6] 36.5%

Cc1ccc(-c2c3nc(c(-c4ccc(C)cc4)c4ccc([nH]4)c(-c4ccc(OCC5COC(C)(C)O5)cc4)c4nc(c(-c5ccc(C)cc5)c5ccc2[nH]5)C=C4)C=C3)cc1 (stereo not given)
inactive: [1] -58.3% | [2] -32.9% | [3] -50.3% | [4] -23.9% | [5] -40.5% | [6] -66.7%

CC(NNC(=O)c1ccncc1)c1ccc(Cl)cc1Cl (stereo not given)
inactive: [1] -19.9% | [2] 9.15% | [3] -21.6% | [4] 22.6% | [5] 13.8% | [6] -16.1%

O=C(/C=C/c1ccc(O)c(O)c1)c1ccc(O)cc1O
inactive: [1] -26.5% | [2] -27.9% | [3] -24.2% | [4] 4.05% | [5] -40.6% | [6] -38.9%

CC(=O)OCc1ccnc2ccc(OC(C)=O)cc12
inactive: [1] 0.05% | [2] 15.4% | [3] -6.4% | [4] -8.75% | [5] -5.2% | [6] 2.75%

COc1ccc(OC(=O)Nc2cccc(Cl)c2)cc1
inactive: [1] 8.4% | [2] 39.1% | [3] 29.8% | [4] -11.3% | [5] 31.4% | [6] 55.6%

C1=CC2=CC=CC3c4nc5ccc6ccccc6c5nc4C(=C1)C23 (stereo not given)
inactive: [1] 11.4% | [2] -9.3% | [3] -0.9% | [4] 4.25% | [5] -2.55% | [6] 8.75%

C1CCN(/N=N/c2nn[nH]n2)CC1
inactive: [1] -2.3% | [2] 6.55% | [3] -2.8% | [4] -23% | [5] 3.9% | [6] -0.7%

OC(c1ccccc1)C(CN1CCCCC1)c1ccccc1 (stereo not given)
inactive: [1] 3.9% | [2] 2.55% | [3] 24.9% | [4] -11.8% | [5] 4.95% | [6] 15.4%

CC(C)(C)C(=O)C1C(=O)c2ccccc2C1=O
inactive: [1] 50.6% | [2] 21.8% | [3] 54% | [4] -35.5% | [5] 5.95% | [6] 31.9%

CCOc1ccc(NC(=S)N/C=C(/C#N)C(N)=O)cc1
inactive: [1] -13.6% | [2] -26.4% | [3] -15.3% | [4] -14.2% | [5] -16.9% | [6] -3.5%

O=NNc1ccc(-c2ccc(NN=O)cc2)cc1
inactive: [1] 19.4% | [2] 0.75% | [3] 10.8% | [4] 10.2% | [5] -10.1% | [6] 8.95%

COc1cc(C2c3cc4c(c(OC(=O)c5ccccn5)c3CC3COC(=O)C32)OCO4)cc(OC)c1OC (stereo not given)
inactive: [1] 8.1% | [2] 10.1% | [3] 11.6% | [4] -9.5% | [5] 13% | [6] 34%

CC(C)N(CC(c1ccccc1)C(C)(O)c1ccccc1)C(C)C (stereo not given)
inactive: [1] -10.1% | [2] 15.7% | [3] -7.55% | [4] 4.2% | [5] 26.7% | [6] -21.1%

N#CC(C#N)=NO (tested in a mixture with another compound)
inactive: [1] 11.8% | [2] 6.6% | [3] -7.7% | [4] -0.75% | [5] 5.3% | [6] 5.75%

Clc1ccc(C2N(Cc3ccccc3)CCC3CCCCN32)cc1Cl (stereo not given)
inactive: [1] -10.1% | [2] -21.6% | [3] 13.7% | [4] 26.1% | [5] -10.1% | [6] -1.4%

CC(=O)Nc1ccc(S(=O)(=O)NCCC(=O)O)cc1
inactive: [1] -9.7% | [2] -16.6% | [3] 2.45% | [4] 4.3% | [5] 4.45% | [6] 21.8%

O=C(SCc1oc2ccccc2c1O)c1ccccc1
inactive: [1] 12.8% | [2] 13.7% | [3] 16.5% | [4] -3.75% | [5] -7.3% | [6] 13.3%

Cc1ccc(C)n1N(c1ccccc1)c1ccccc1
inactive: [1] -13.6% | [2] 7.1% | [3] 2.65% | [4] -36.4% | [5] 21.6% | [6] 9.1%
